MCF10A rerep – induces DNA re-replication in MCF 10a normal breast cells; MCF 10A DNA re-replication, Hoechst nuclear intensity, 48 h; Potency, µM (doses to about 46.1 µM), without a hit: at the highest dose activity, positive = re-replication, hits mostly activators; hit rate 2.9% among 350,000; further: % of control where 0% means no effect; nearly all actives have a fitted effect of over 50% in size
KB-V1 cytotox – kills drug-selected multidrug resistant KB-V1 cells | KB-V1 MDR cells viability, CellTiter-Glo, 72 h | Potency, µM (titrated, usually from 46.1 µM), hits mostly cytotoxic | hit rate 3.4% among 400,000 | AID 1347076; further: on the % scale 0 is the no-effect control and ±100 the full control effect; nearly all actives have a fitted effect of over 60% in size
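KB-V1 cells (P-gp-expressing MDR subline of KB-3-1) in phenol-red-free DMEM with 10% FBS were exposed to library compounds over a concentration series for 72 h at 37 degrees C. Viability read by CellTiter-Glo luminescence; concentration-effect curves fitted after normalization.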
ELG1 DNA repair – inhibitors of ELG1-dependent DNA repair in HEK293T cells; hit rate 2.3% among 330,000; AID 504467; HEK293T ELG1-luciferase reporter, luminescence, 16 h; DNA damage induced by 5-fluorouridine; Potency, µM (top dose mostly 46.1 µM), for inactives: at the top dose activity change, negative = inhibition, actives largely listed as inhibitors; further: on the % scale 0 is the no-effect control and ±100 the full control effect; nearly all actives have a fitted effect of over 55% in size
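Luminescence from the luciferase reporter, measured 30 min after ONE-Glo reagent at room temperature, was the read-out. Beforehand, 2,000 cells per well were exposed for 16 hr at 37 °C to 5-fluorouridine together with compound or vehicle.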
SW480 rereplic – induces DNA re-replication in SW480 colon adenocarcinoma cells; SW480 DNA re-replication, Hoechst DNA content imaging, 48 h; Potency, µM (highest dose often 46.1 µM), for inactives: top-dose re-replication activation, usual class: activators; hit rate 1.8% among 340,000; AID 624297; further: % of control where 0% means no effect; nearly all actives have a fitted effect of over 55% in size
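Readout is total intensity of Hoechst-stained nuclei, excited at 405 nm and collected at 500-530 nm. Compound treatment lasted 48 hr at 37 C in 5% CO2 before staining.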
KB-3-1 tox – KB-3-1 parental cell cytotoxicity | AID 1347075 | KB-3-1 viability, CellTiter-Glo ATP luminescence, 72 h | hit rate 1.4% among 400,000 | Potency, µM (highest dose often 46.1 µM), hits mostly cytotoxic; further: on the % scale 0 is the no-effect control and ±100 the full control effect; nearly all actives have a fitted effect of over 60% in size
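Luminescent ATP read-out (CellTiter-Glo) measures survival of drug-naive KB-3-1 cells after 72 h compound exposure at 37 °C. Titration series was screened from lowest to highest concentration, with DMSO vehicle plates as background controls.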
* = called active by the depositor; i = inactive; ? = inconclusive; / = no result shown; ! = not confirmed by another sample. Shown are actives, neighbours in structure and some others; about 8.1% of the full set was active somewhere. The call rests on the fitted dose curve; in most records, active means well fitted curve in the direction sought with a large enough effect; inconclusive means small, poorly fitted or top-dose-only effect, or another doubt; inactive means no such curve, though single readings can be large; an effect the other way counts as inactive or inconclusive. Potency means the concentration at half of the fitted maximal effect.

SMILES | MCF10A rerep | KB-V1 cytotox | ELG1 DNA repair | SW480 rereplic | KB-3-1 tox
CN1CCN(c2nc(-c3ccccc3)nc(-c3ccccc3)c2C#N)CC1 | ? | i | ? | 1% | i
COc1ccc(-c2cnn3c(N)c(S(=O)(=O)C(C)(C)C)cnc23)cc1 | 15% | 15µM* | 10% | ? | i
CCN(CC)c1ccc(S(=O)(=O)N2CCCCC2)cc1NC(=O)CSCc1c(C)noc1C | 29% | i | / | 1% | 23µM*
CN(C)S(=O)(=O)c1ccc(C(=O)/C=C/c2cccnc2)cc1 | 16µM* | ? | ? | 21µM* | i
O=C(COC(=O)/C=C/c1ccc2c(c1)OCO2)NCc1ccccc1 | 1% | i | -11% | ? | i
COc1ccc(-n2c(C)cc(C(=O)CN3C(=O)c4ccccc4C3=O)c2C)cc1 | 1% | i | ? | 2% | i
CCOC(=O)c1c(NC(=O)c2cccs2)sc2c1CC(C)(C)OC2 | ? | ? | 9.2µM* | -8% | i
CC(C)(C)OC(=O)N1CCC(c2c(C(=O)N3CCN(C(=O)c4ccco4)CC3)cnn2-c2ccccc2)CC1 | / | i | / | / | i
Cc1occc1C(=O)N1CCN(c2ccc(Cl)c(Cl)c2)CC1 | -5% | 23µM* | -11% | 8% | i
CC(=O)Nc1sc2c(c1-c1nc3ccccc3s1)CCN(C(C)C)C2 | ? | ? | ? | 21µM* | 7.3µM*
O=C(COc1cccnc1[N+](=O)[O-])Nc1cccc(S(=O)(=O)N2CCOCC2)c1 | 4% | i | -2% | 1% | i
NC(=O)C(=O)N/N=C/c1cccc(C(F)(F)F)c1 | 1% | i | 3% | -1% | i
COc1ccc(-c2cc(NC=O)c3ncc(-c4ccc(OC)c(OC)c4)n3c2)c(OC)c1 | / | 1.2µM* | / | / | 0.65µM*
CCOC(=O)c1ccc(N2C(=O)c3[nH]nc(-c4ccc(C)cc4)c3C2c2ccc(O)cc2)cc1 (stereo not given) | / | i | / | / | ?
Cc1[nH]nc(N=CC2=C(O)CC(C)(C)CC2=O)c1-c1ccc(Cl)cc1 | 18µM*! | 21µM*! | 10% | ? | i
CCCCCOC(=O)c1cc(=O)[nH]c2ccccc12 | ? | 2.3µM* | ? | -1% | 8.2µM*
CCN1CCOC(CC(=O)Nc2cccc([N+](=O)[O-])c2)C1=O (stereo not given) | 21µM* | i | ? | 109% | i
O=C(CNC(=O)c1ccc2c(c1)OCO2)N/N=C(Br)/C=C/c1ccccc1 | 9.2µM* | i | ? | ? | ?
COc1ccc2c(C)cc(SCC(=O)Nc3ncc(Cl)cc3Cl)nc2c1 | 22% | 18µM* | ? | -1% | i
COc1cc(NC(=O)CSc2nnc(C)n3c2cc2oc(C)cc23)cc(OC)c1 | / | i | / | / | i
O=C(COc1ccc(Br)cc1Cl)NC1CCCCC1 | 1% | 18µM* | ? | -1% | ?
COc1cccc(C(=O)N[C@@H](C)C(=O)N2CCC3(CC2)NCCc2[nH]cnc23)c1 | -3% | i | ? | -1% | i
CCOc1ccc2nc(NCCNC(=O)CC)c(C#N)cc2c1 | ? | ? | 1% | ? | i
Cc1ccc(C(C)C)cc1OCC(=O)Nc1ccc(-n2cnnn2)cc1 | -1% | i | 4% | -3% | i
CC(=O)c1cc2c(cc1NC(=O)Cn1nc(-c3ccc(C)cc3)ccc1=O)OCO2 | ? | 9.2µM* | 4% | 5% | 23µM*
CCOC(=O)C1CCN(C(=O)c2ccc(Cl)c(S(=O)(=O)N3CCOCC3)c2)CC1 | 13µM* | i | -3% | ? | i
Cc1ccccc1CSCCNC(=S)Nc1ccccc1 | -3% | ? | -30% | -5% | ?
COc1cc2cc(CN(Cc3cccs3)C(=S)Nc3ccccc3)c(=O)[nH]c2cc1OC | ? | i | 8.2µM* | -8% | i
O=C(COCc1cc(-c2ccco2)on1)Nc1ccc(OC(F)(F)F)cc1 | / | ? | / | / | i
COc1cc2c(cc1NC(=O)CCCCCN1C(=O)CCC1=O)oc1ccccc12 | 1% | 7.3µM* | 21µM* | 6% | i

From PubChem
